Data on 27 compounds can be found in paper PMC4336329 (PLoS ONE, 2015).

Hit rate of the full screen: of about 310,000 compounds, about 14,000 (4.5%) showed an effect of 50% or more. Effects have a minus sign here. This is one part of a sample in which strong results are shown more often than they occur.
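Also: peak tail current of the secondary pulse compared with the same well before compound.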

For this assay, the target named is human ether-à-go-go-related gene (hERG) potassium channel (human, UniProt Q12809). As to the kind of experiment: primary screen, population patch clamp on CHO cells stably expressing hERG; higher = less effect of the substance.
human ether-à-go-go-related gene (hERG) potassium channel, sequence (Q12809 whole entry, looked up): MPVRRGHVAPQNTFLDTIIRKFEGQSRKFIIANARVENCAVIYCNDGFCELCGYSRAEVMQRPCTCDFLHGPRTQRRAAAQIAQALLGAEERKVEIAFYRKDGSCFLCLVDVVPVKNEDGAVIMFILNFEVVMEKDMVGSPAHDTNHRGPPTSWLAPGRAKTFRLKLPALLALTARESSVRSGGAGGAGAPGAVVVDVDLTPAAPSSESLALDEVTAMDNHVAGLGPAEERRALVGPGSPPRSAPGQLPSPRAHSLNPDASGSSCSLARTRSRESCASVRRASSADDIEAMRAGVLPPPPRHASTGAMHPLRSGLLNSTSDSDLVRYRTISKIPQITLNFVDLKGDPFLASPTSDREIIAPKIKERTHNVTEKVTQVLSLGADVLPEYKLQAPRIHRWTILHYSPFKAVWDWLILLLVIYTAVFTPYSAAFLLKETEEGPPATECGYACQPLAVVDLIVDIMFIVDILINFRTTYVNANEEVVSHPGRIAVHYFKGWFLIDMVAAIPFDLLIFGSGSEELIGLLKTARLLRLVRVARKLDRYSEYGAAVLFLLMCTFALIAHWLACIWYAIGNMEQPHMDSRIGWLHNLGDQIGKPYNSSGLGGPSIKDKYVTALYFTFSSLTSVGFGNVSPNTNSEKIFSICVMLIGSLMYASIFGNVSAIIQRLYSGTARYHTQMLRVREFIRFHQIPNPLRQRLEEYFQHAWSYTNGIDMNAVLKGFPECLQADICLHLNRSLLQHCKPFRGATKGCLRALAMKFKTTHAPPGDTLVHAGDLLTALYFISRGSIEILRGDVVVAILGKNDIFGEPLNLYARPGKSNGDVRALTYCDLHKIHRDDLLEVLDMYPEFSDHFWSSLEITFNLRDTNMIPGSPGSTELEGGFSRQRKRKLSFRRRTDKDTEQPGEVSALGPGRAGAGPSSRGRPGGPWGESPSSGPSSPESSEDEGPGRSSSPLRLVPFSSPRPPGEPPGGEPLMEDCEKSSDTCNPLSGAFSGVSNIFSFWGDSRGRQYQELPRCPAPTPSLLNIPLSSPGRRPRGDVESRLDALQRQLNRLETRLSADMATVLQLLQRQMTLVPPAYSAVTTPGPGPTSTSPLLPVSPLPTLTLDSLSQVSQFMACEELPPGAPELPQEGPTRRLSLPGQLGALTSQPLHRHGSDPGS
Consider `CN(C)c1ccc(C2N(C(=O)N3CCOCC3)CCN2S(=O)(=O)c2ccccc2)cc1` (stereo not drawn), for which the “hERG current change (%, negative = inhibition) at 10uM” value is listed as 3.98%. Take `CCOC(=O)C1(C)NC(c2ccco2)C2C(=O)N(c3ccccc3)C(=O)C21` (stereo not drawn): the “hERG current change (%, negative = inhibition) at 10uM” value stood at 10.4%.

For `CN(C)CCCN(C(=O)c1ccc(S(=O)(=O)N2CCc3ccccc32)cc1)c1nc2ccc(F)cc2s1.Cl`, the “hERG current change (%, negative = inhibition) at 10uM” value is given as -13.7%.

Consider `Cc1noc(N)c1C1(O)C(=O)Nc2c(Cl)cc(Cl)cc21` (stereo not drawn), for which the “hERG current change (%, negative = inhibition) at 10uM” value stood at 0.32%. As to `COc1ccc(C2=CSC3=NCCN23)cc1Cl`, the “hERG current change (%, negative = inhibition) at 10uM” value is recorded as -2.92%. Consider `c1ccc(CSc2nnc(-c3cccs3)n2Cc2ccco2)cc1`, for which the “hERG current change (%, negative = inhibition) at 10uM” value came out at -46.8%. Take `CN(C)CC/C=C1/c2ccccc2Sc2ccc(Cl)cc21.Cl`: the “hERG current change (%, negative = inhibition) at 10uM” value was -56.8%. Turning to `O=C(CN1CCOCC1)NNc1nc(-c2ccccc2)c2cc(Br)ccc2n1`, the “hERG current change (%, negative = inhibition) at 10uM” value is recorded as -38.7%.

On to `CC1CCN(CCCNC(=O)CCNC(=O)Cn2cnc3ccccc3c2=O)CC1`, for which the “hERG current change (%, negative = inhibition) at 10uM” value turned out to be 20.5%. With `COc1ccc(CCNC(=O)Cn2nnc(-c3cccs3)n2)cc1OC`, the “hERG current change (%, negative = inhibition) at 10uM” value came to -7.76%. Take `CCCn1c(=O)c2c(nc3n2CCCN3CCc2ccc(OC)c(OC)c2)n(C)c1=O`: the “hERG current change (%, negative = inhibition) at 10uM” value worked out at -23.7%. Consider `CC1CC(C)CN(Cc2nc(N)nc(Nc3ccccc3)n2)C1` (stereo not drawn), for which the “hERG current change (%, negative = inhibition) at 10uM” value was -64.8%.

`CC(C(=O)Nc1ccc(C#N)cc1)N(C)CC(=O)Nc1ccccc1Br` (stereo not drawn): the “hERG current change (%, negative = inhibition) at 10uM” value is listed as -17%. As for `CCOC(=O)C1CCN(Cc2ccc(O)c(OC)c2)CC1`, the “hERG current change (%, negative = inhibition) at 10uM” value is reported as -13.7%.

Consider `CCN1CCN(c2nc3ccccn3c(=O)c2/C=C(\C#N)S(=O)(=O)c2ccccc2)CC1`, for which the “hERG current change (%, negative = inhibition) at 10uM” value is -42.3%.

Regarding `COc1ccc(OCC(=O)Nc2c(C(=O)N3CCC(N4CCCCC4)CC3)oc3ccccc23)cc1`, the “hERG current change (%, negative = inhibition) at 10uM” value is recorded as -87.7%. Turning to `COC(=O)c1oc2ccc(Br)cc2c1NC(C)=O`, the “hERG current change (%, negative = inhibition) at 10uM” value worked out at 3.19%. For `CC(=O)N1CCN(c2ccccc2NC(=O)COc2ccc(Br)cc2)CC1`, the “hERG current change (%, negative = inhibition) at 10uM” value is -9.2%. Regarding `CCOC(=O)c1sc(N(Cc2ccccc2)C(=O)CSc2nnc(C3CC3)n2N)nc1C`, the “hERG current change (%, negative = inhibition) at 10uM” value is -26.7%. Turning to `Cc1cc(C(=O)NCCC2=CCCCC2)c(C)o1`, the “hERG current change (%, negative = inhibition) at 10uM” value was 7.75%. Take `O=C(c1ccc2c(c1)OCO2)N1CCN(c2ccc(F)cc2)CC1`: the “hERG current change (%, negative = inhibition) at 10uM” value was -30.4%. Consider `COc1cc(OC)c2ccc(=O)oc2c1C(CCN1CCCC1)c1ccc2c(c1)OCO2` (stereo not drawn), for which the “hERG current change (%, negative = inhibition) at 10uM” value is -56.7%. As for `O=C(c1cnc2ccccc2n1)N1CCN(c2ccc(C(F)(F)F)cn2)CC1`, the “hERG current change (%, negative = inhibition) at 10uM” value is on record as -17.1%. On to `CC1=NN(C(=O)c2ccc(Cn3nc(C)c([N+](=O)[O-])c3C)o2)C(O)(C(F)(F)F)C1` (stereo not drawn), for which the “hERG current change (%, negative = inhibition) at 10uM” value is listed as -52.8%. With `O=C1c2ccccc2C2(c3ccccc3)NCCN12` (stereo not drawn) the figure was 5.86%; with `Cc1cc(-c2nn(-c3ccccc3F)cc2CN2CCN(c3ccccn3)CC2)c(C)s1`, 18.6%; with `CC1CC(C)CN(CCOc2ccccc2-c2ccccc2)C1.O=C(O)C(=O)O` (stereo not drawn), -68.5%.
